Compounds with a hit are over-represented: about 21% of the library has one in this group of screens.
Pf growth 96h – Primary qHTS for delayed death inhibitors of the malarial parasite plastid, 96 hour incubation; P. falciparum luciferase reporter growth, 96 h; Potency, µM (series often up to 28.7 µM), usual class: inhibitors; 6.9% of 320,000 active; AID 504834, 2011
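96 h incubation, 37 C, 5% CO2, of luciferase-reporter P. falciparum-infected RBCs (2% hematocrit, 0.05% parasitemia final) with test compounds; endpoint luminescence.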
Pf growth 48h – Primary qHTS for delayed death inhibitors of the malarial parasite plastid, 48 hour incubation; P. falciparum luciferase growth in erythrocytes, 48 h; Potency, µM (doses to about 28.7 µM), actives largely listed as inhibitors; 5.9% of 310,000 active
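Here the parasites carry a stable luciferase gene and grow inside erythrocytes in Albumax-based RPMI medium with compound for one erythrocytic cycle. Activity is scored as loss of luminescent signal.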
NS1 inh – qHTS Assay for Inhibitors of Influenza NS1 Protein Function | Potency, µM (titrated, usually from 46.1 µM) | 0.4% of 270,000 active | AID 2326, 2010; calls by dose curve; also: actives are rising curves; nearly all actives have a fitted effect of over 50% in size
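S. cerevisiae expressing influenza A NS1, grown in glucose, washed, then diluted 1:100 into pH 6.0 -URA galactose medium with 23 nl compound. Growth recovery read as OD600; NS1-free strain serves as control.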
CHX counter – Cycloheximide Counterscreen for Small Molecule Inhibitors of Shiga Toxin. cell reporter, cycloheximide protein synthesis inhibition counterscreen. max response, %. 12% of 300,000 active. AID 2314, 2010; in the data active = max response mostly above about 13%, no sharp cut-off; inactive = mostly below about 14%; also: read at 38.3 µM for the half of the compounds with a filed dose
Shiga toxin inh – A qHTS for Small Molecule Inhibitors of Shiga Toxin. Vero cells, Shiga toxin protein synthesis inhibition reporter. 9.2% of 290,000 active. inhibition, % at 38.7 µM. AID 2315, 2010; in the data active = inhibition mostly above about 28%, no sharp cut-off; inactive = mostly below about 43%
Sm TGR inh – qHTS Assay for the Inhibitors of Schistosoma Mansoni Peroxiredoxins. Schistosoma mansoni thioredoxin glutathione reductase (TGR), Q962Y6. Potency, µM (top dose mostly 114 µM), hits mostly inhibitors. purified TGR, DTNB reduction, TNB absorbance 405 nm. 3% of 360,000 active; also: nearly all actives have a fitted effect of over 60% in size
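First, TGR (20 nM dispensed) and NADPH were mixed with compound. Second, a 15 min room-temperature incubation followed. Third, further NADPH and then DTNB were added to start the reaction. Finally, TNB absorbance was monitored kinetically.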
Each line names hits and unclear results; the compound was inactive in the other large screens. Unless noted, calls follow the shape of the dose curve; as a rule, active = well fitted curve in the direction sought with a large enough effect; inconclusive = small, poorly fitted or top-dose-only effect, or another doubt; inactive = no such curve, though single readings can be large; an effect the other way counts as inactive or inconclusive.

CC(C)CNC(=O)C1CCN(Cc2ccc(OCc3ccccc3)cc2)CC1	CHX counter 27.2, Shiga toxin inh 79.4
Cc1cc(C(=O)N/N=C/c2cc(Cl)cc([N+](=O)[O-])c2O)n[nH]1	none
O=C(NC1=NN(c2ccccc2)CC1)Nc1ccccc1F	CHX counter 35, Shiga toxin inh 37, Sm TGR inh inconclusive
O=c1c2cnn(-c3ccc(F)cc3)c2ncn1Cc1cccc(Cl)c1	none (no result: Pf growth 96h, Pf growth 48h, NS1 inh, CHX counter, Shiga toxin inh)
Cc1cc2nc(-c3cccc(NC(=O)COc4ccc(C(C)C)cc4)c3)oc2cc1C	none (no result: Pf growth 96h, Pf growth 48h, NS1 inh, CHX counter, Shiga toxin inh)
COc1ccc(O[C@H]2C=C[C@@H](c3ccccc3)O[C@@H]2COC(=O)CCC(C)=NO[C@@H]2O[C@H](COC(C)=O)[C@@H](OC(C)=O)[C@H](OC(C)=O)[C@H]2OC(C)=O)cc1	Pf growth 96h inconclusive, NS1 inh inconclusive
CCOc1ccc2c(O)csc2c1	none
CC(=O)Nc1ccc2nc3ccccc3nc2c1	CHX counter 52, Shiga toxin inh 91, Sm TGR inh inconclusive
OC(CN1CCCCC1)Cn1c2ccc(Cl)cc2c2cc(Cl)ccc21 (stereo not drawn)	Pf growth 96h inconclusive, Pf growth 48h 1.85µM
Nc1ccccc1NC(=O)c1ccccc1N	CHX counter 35.5, Shiga toxin inh 30.4
O=C(C1CCN(C2CC(=O)N(c3ccc(Cl)cc3)C2=O)CC1)N1CCOCC1 (stereo not drawn)	Sm TGR inh 14µM (no result: Pf growth 96h)
O=C(/C=C/c1ccco1)Nc1ccc(F)cc1	Sm TGR inh 7.1µM (no result: NS1 inh, CHX counter, Shiga toxin inh)
Cc1nc(Oc2ccc(S(=O)(=O)N3CCOCC3)cc2Cl)c2c3c(sc2n1)CCCC3	Pf growth 96h 13µM, Pf growth 48h inconclusive
Clc1ccc(Cn2cnc3ccccc32)cc1	Pf growth 48h inconclusive (no result: NS1 inh)
O=C(O)Cc1nc(-c2cccnc2)sc1-c1ccc(Br)cc1	Pf growth 96h inconclusive, Pf growth 48h inconclusive, Sm TGR inh 11.2µM
c1ccc(-c2csc3nnc(SCc4ccc5c(c4)OCCO5)n23)cc1	none (no result: Pf growth 96h)
COc1ccccc1/C=C(/CC(=O)NCc1ccc2c(c1)OCO2)c1nc2ccccc2s1	Pf growth 96h inconclusive, CHX counter 20, Shiga toxin inh 67
Cc1nc(Nc2cccc(O)c2)c2oc3ccccc3c2n1	CHX counter 42, Shiga toxin inh 52
CCc1ccc(-n2c(=O)c3c4c(sc3n(Cc3ccccc3C#N)c2=O)CCCC4)cc1	none (no result: Pf growth 96h, Pf growth 48h, NS1 inh, CHX counter, Shiga toxin inh)
Cc1ccc2cccnc2c1NC(=S)NC(=O)c1ccccc1	Pf growth 96h inconclusive, Pf growth 48h inconclusive, CHX counter 26, Shiga toxin inh 70, Sm TGR inh 35µM
O=C(NCc1ccccc1)Nc1cccn(Cc2ccccc2Cl)c1=O	Pf growth 96h inconclusive, Pf growth 48h inconclusive, Shiga toxin inh 50 (no result: Sm TGR inh)
COc1ccc(-c2noc(N3CCC(C(=O)Nc4ccccc4OC)CC3)n2)cc1	Pf growth 48h inconclusive
CCC(C)c1ccc(C(C)NC(=S)NCc2ccc(F)cc2)cc1 (stereo not drawn)	Pf growth 96h inconclusive, Pf growth 48h inconclusive
Cc1cccc(N2CCN(C(=O)COc3ccc4c(C)cc(=O)oc4c3C)CC2)c1C	Pf growth 96h inconclusive, Pf growth 48h 12µM
CCOc1ccc(CN2CCNC(=O)C2CC(=O)NCCc2ccccn2)cc1 (stereo not drawn)	Sm TGR inh inconclusive
N#C/C(=C(\O)C(=O)O)c1ccc(-c2cccc3ccccc23)cc1	none (no result: Pf growth 96h, Pf growth 48h, CHX counter, Shiga toxin inh, Sm TGR inh)
CC1CCN(CC(O)Cn2c3ccccc3c3ccccc32)CC1 (stereo not drawn)	Pf growth 96h inconclusive, Pf growth 48h inconclusive
COc1ccc(OCC(O)CNC(=O)c2ccccc2)cc1 (stereo not drawn)	none
O=C1c2ccccc2NC2(CCCC2)N1O	CHX counter 15.6, Shiga toxin inh 53.2 (no result: Pf growth 48h)
COc1cc(C(=O)N/N=C/c2ccc(OC(=O)c3ccccc3)c(OC)c2)ccc1O	Pf growth 96h 9.3µM
Cc1c(C(=O)Nc2ccccc2)sc2nc[nH]c(=O)c12	Pf growth 96h inconclusive, CHX counter 15
CN(CC(=O)Nc1ccc(N2CCOCC2)cc1)Cc1c(O)ccc2ccccc12	Sm TGR inh 0.4µM (no result: NS1 inh)
CCOc1ccc(-n2c(-c3ccccc3)nnc2-c2ccccc2)cc1	Pf growth 96h inconclusive
CC(C)c1ccc(NC(=S)NCCc2c[nH]c3ccccc23)cc1	Pf growth 48h inconclusive
O=C(COC(=O)/C=C/c1ccccc1)NCC1CCCO1 (stereo not drawn)	none (no result: NS1 inh)
CN(C)c1cccc(C(=O)NNC(=O)CSc2ccccc2)c1	CHX counter 13
NC(=O)c1cnn(-c2cccc(Cl)c2)c1N	none
COc1ccc(CCNC(=O)COc2cccc(-n3cnnn3)c2)cc1	none (no result: NS1 inh, CHX counter, Shiga toxin inh)
COc1cccc(NC(=O)c2ccc(CN3CCN(c4ccccc4)CC3)cc2)c1	Pf growth 48h 12µM, CHX counter 17, Shiga toxin inh 27
Cn1c(=NCC(O)COc2ccccc2)sc2ccccc21 (stereo not drawn)	none
O=C(CCC1N=C2c3ccccc3N=C(SCc3ccc(F)cc3)N2C1=O)NC1CCCCC1 (stereo not drawn)	none (no result: Pf growth 96h, Pf growth 48h, NS1 inh, CHX counter, Shiga toxin inh)
Cc1ccc(-n2c(=O)[nH]c3sc4c(c3c2=O)CCNC4)cc1C	none (no result: Pf growth 96h, Pf growth 48h, NS1 inh, CHX counter, Shiga toxin inh)
O=C(c1ccc(S(=O)(=O)c2cccc(Cl)c2)c([N+](=O)[O-])c1)N1CCN(c2ccccn2)CC1	Pf growth 96h inconclusive, Pf growth 48h inconclusive, CHX counter 22, Sm TGR inh 3.5µM (no result: NS1 inh)
Cc1ccc(OCC(=O)Nc2cc(C(=O)O)cc(C(=O)O)c2)cc1C	none (no result: NS1 inh)
Cc1nn(-c2ccccc2)nc1CNS(C)(=O)=O	none
CCOC(=O)C1=C(COC(=O)/C=C/c2cccc(OC)c2OC)NC(=O)NC1C (stereo not drawn)	CHX counter 40, Shiga toxin inh 53
Cc1nc(NC(=O)CSc2nnnn2C)sc1C	CHX counter 40, Shiga toxin inh 71
Cc1cc(C)c(NC(=O)c2sc3nc(C)[nH]c(=O)c3c2C)c(C)c1	none
O=C(CC1SC(=Nc2cccc3ccccc23)N(Cc2ccccn2)C1=O)Nc1ccccc1Br (stereo not drawn)	Pf growth 96h 8.3µM, Pf growth 48h 9.3µM
Cc1ccc2cc(NC(=O)c3ccc(C(C)(C)C)cc3)ccc2n1	none
COC(=O)Cn1cnc2c(nnn2-c2ccc(OC)cc2)c1=O	Pf growth 96h inconclusive
COc1ccccc1-c1oc2ccccc2c1C#CC(C)(C)O	Pf growth 96h inconclusive, Pf growth 48h inconclusive (no result: NS1 inh, CHX counter, Shiga toxin inh)
COc1cccc(Nc2nc(C)nc3c2oc2ccccc23)c1	none

Source: PubChem BioAssay
